Laboratory results taken from PubChem BioAssay AID1159580 (chemical genetic matrix, 2015).
Hit rate of the full screen: of about 5,500 compounds, about 2,000 (36%) were called active. About 18% were inconclusive and are not listed. Cut-off read from the data, not from the text of the source: active = normalized growth mostly below about 0.91 (no sharp cut-off); inconclusive = no clear call, values can overlap the other calls; inactive = mostly above about 0.92. The list shows a part of the results.

Experiment: chemical genetic growth profiling, strain panel (AID 1159580);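 note: tested at 20 µM; growth read once vehicle control cultures reached saturation at 30 °C; 1 = growth at the plate median or of vehicle wells; lower values mean less growth of the strain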
Settings: growth OD

Measured: normalized growth

CCOC(=O)CC(SP(=S)(OC)OC)C(=O)OCC (stereo unspecified)
inactive: S. cerevisiae deletion strains, locus YAL013W, strain DEP1, active compounds read low 1.02 | S. cerevisiae deletion strains, locus YBR021W, strain FUR4, active compounds read low 1.01 | S. cerevisiae deletion strains, locus YBR229C, strain ROT2, active compounds read low 1.01 | S. cerevisiae deletion strains, locus YCL029C, strain bik1, active compounds read low 1.01 | S. cerevisiae deletion strains, locus YDL035C, strain GPR1, active compounds read low 1.02 | S. cerevisiae deletion strains, locus YDL074C, strain BRE1, active compounds read low 0.996 | S. cerevisiae deletion strains, locus YDL101C, strain DUN1, active compounds read low 1 | S. cerevisiae deletion strains, locus YDL134C, strain PPH21, active compounds read low 1.01 | S. cerevisiae deletion strains, locus YDL185W, strain tfp1, active compounds read low 1.02 | S. cerevisiae deletion strains, locus YDL192W, strain arf1, active compounds read low 1 | S. cerevisiae deletion strains, locus YDR101C, strain arx1, active compounds read low 0.998 | S. cerevisiae deletion strains, locus YDR150W, strain NUM1, active compounds read low 0.996 | S. cerevisiae deletion strains, locus YDR162C, strain NBP2, active compounds read low 1.01 | S. cerevisiae deletion strains, locus YDR318W, strain mcm21, active compounds read low 1.02 | S. cerevisiae deletion strains, locus YDR388W, active compounds read low 1.01 | S. cerevisiae deletion strains, locus YDR502C, strain sam2, active compounds read low 0.998 | S. cerevisiae deletion strains, locus YEL061C, strain CIN8, active compounds read low 1.01 | S. cerevisiae deletion strains, locus YER110C, active compounds read low 1.01 | S. cerevisiae deletion strains, locus YER155C, strain BEM2, active compounds read low 1.02 | S. cerevisiae deletion strains, locus YER167W, strain BCK2, active compounds read low 1.02 | S. cerevisiae deletion strains, locus YGL078C, strain dbp3, active compounds read low 0.998 | S. cerevisiae deletion strains, locus YGL086W, strain mad1, active compounds read low 1 | S. cerevisiae deletion strains, locus YGL248W, strain PDE1, active compounds read low 1.01 | S. cerevisiae deletion strains, locus YGR078C, strain PAC10, active compounds read low 1.01 | S. cerevisiae deletion strains, locus YGR135W, strain pre9, active compounds read low 0.994 | S. cerevisiae deletion strains, locus YGR229C, strain SMI1, active compounds read low 1.02 | S. cerevisiae deletion strains, locus YGR252W, strain gcn5, active compounds read low 1 | S. cerevisiae deletion strains, locus YHR030C, strain SLT2, active compounds read low 1.02 | S. cerevisiae deletion strains, locus YHR079C, strain IRE1 (second series), active compounds read low 1.01 | S. cerevisiae deletion strains, locus YHR094C, strain hxt1, active compounds read low 1.01 | S. cerevisiae deletion strains, locus YHR129C, strain ARP1, active compounds read low 1.02 | S. cerevisiae deletion strains, locus YHR200W, strain rpn10, active compounds read low 1.01 | S. cerevisiae deletion strains, locus YIL066C, strain RNR3, active compounds read low 1.04 | S. cerevisiae deletion strains, locus YIL073C, strain SPO22, active compounds read low 1.09 | S. cerevisiae deletion strains, locus YIL125W, strain kgd1, active compounds read low 0.998 | S. cerevisiae deletion strains, locus YIR030C, strain dcg1, active compounds read low 1 | S. cerevisiae deletion strains, locus YJL095W, strain BCK1, active compounds read low 1.02 | S. cerevisiae deletion strains, locus YJL134W, strain LCB3, active compounds read low 1.01 | S. cerevisiae deletion strains, locus YJL168C, strain set2, active compounds read low 1.01 | S. cerevisiae deletion strains, locus YJL187C, strain SWE1 (second series), active compounds read low 1.01 | S. cerevisiae deletion strains, locus YJR043C, strain POL32, active compounds read low 1.01 | S. cerevisiae deletion strains, locus YJR075W, strain HOC1, active compounds read low 1.01 | S. cerevisiae deletion strains, locus YKL009W, strain mrt4, active compounds read low 1.01 | S. cerevisiae deletion strains, locus YKL068W, active compounds read low 1.01 | S. cerevisiae deletion strains, locus YKL085W, strain MDH1 (second series), active compounds read low 1.01 | S. cerevisiae deletion strains, locus YKL085W, strain MDH1, active compounds read low 1.01 | S. cerevisiae deletion strains, locus YKL190W, strain CNB1, active compounds read low 1.01 | S. cerevisiae deletion strains, locus YKR001C, strain vps1, active compounds read low 1.02 | S. cerevisiae deletion strains, locus YLR039C, strain RIC1, active compounds read low 1.06 | S. cerevisiae deletion strains, locus YLR058C, strain SHM2, active compounds read low 1.02 | S. cerevisiae deletion strains, locus YLR102C, strain apc9, active compounds read low 1.01 | S. cerevisiae deletion strains, locus YLR262C, strain YPT6, active compounds read low 1.04 | S. cerevisiae deletion strains, locus YLR268W, strain sec22, active compounds read low 0.997 | S. cerevisiae deletion strains, locus YLR330W, strain CHS5, active compounds read low 1.01 | S. cerevisiae deletion strains, locus YLR342W, strain FKS1 (second series), active compounds read low 1.07 | S. cerevisiae deletion strains, locus YLR371W, strain rom2, active compounds read low 1.01 | S. cerevisiae deletion strains, locus YLR418C, strain cdc73, active compounds read low 0.988 | S. cerevisiae deletion strains, locus YML016C, strain PPZ1, active compounds read low 1.01 | S. cerevisiae deletion strains, locus YML032C, strain rad52, active compounds read low 1 | S. cerevisiae deletion strains, locus YML124C, strain tub3, active compounds read low 1.01 | S. cerevisiae deletion strains, locus YMR078C, strain ctf18, active compounds read low 1.02 | S. cerevisiae deletion strains, locus YMR223W, strain ubp8, active compounds read low 1.01 | S. cerevisiae deletion strains, locus YMR263W, strain SAP30, active compounds read low 1.01 | S. cerevisiae deletion strains, locus YMR307W, strain GAS1, active compounds read low 1.05 | S. cerevisiae deletion strains, locus YNL067W, strain RPL9B, active compounds read low 0.998 | S. cerevisiae deletion strains, locus YNL128W, strain TEP1, active compounds read low 1 | S. cerevisiae deletion strains, locus YNL153C, strain GIM3, active compounds read low 1.01 | S. cerevisiae deletion strains, locus YNL233W, strain BNI4, active compounds read low 1 | S. cerevisiae deletion strains, locus YNL250W, strain rad50, active compounds read low 1.01 | S. cerevisiae deletion strains, locus YNL271C, strain bni1, active compounds read low 1.02 | S. cerevisiae deletion strains, locus YNL298W, strain CLA4, active compounds read low 1.02 | S. cerevisiae deletion strains, locus YNL307C, strain MCK1, active compounds read low 1.02 | S. cerevisiae deletion strains, locus YNL322C, strain KRE1, active compounds read low 1.01 | S. cerevisiae deletion strains, locus YNR052C, strain pop2, active compounds read low 1 | S. cerevisiae deletion strains, locus YOL006C, strain TOP1, active compounds read low 1.02 | S. cerevisiae deletion strains, locus YOL012C, strain htz1 0.831 | S. cerevisiae deletion strains, locus YOL147C, strain pex11, active compounds read low 1.01 | S. cerevisiae deletion strains, locus YOR061W, strain CKA2, active compounds read low 1 | S. cerevisiae deletion strains, locus YOR069W, strain VPS5, active compounds read low 1.01 | S. cerevisiae deletion strains, locus YOR136W, strain idh2, active compounds read low 1 | S. cerevisiae deletion strains, locus YOR144C, strain elg1, active compounds read low 1 | S. cerevisiae deletion strains, locus YOR184W, strain ser1, active compounds read low 1.02 | S. cerevisiae deletion strains, locus YOR316C, strain cot1, active compounds read low 1 | S. cerevisiae deletion strains, locus YPL055C, strain LGE1, active compounds read low 1 | S. cerevisiae deletion strains, locus YPL241C, strain CIN2, active compounds read low 1.01 | S. cerevisiae deletion strains, locus YPR119W, strain clb2, active compounds read low 1 | S. cerevisiae deletion strains, locus YPR141C, strain kar3, active compounds read low 1 | S. cerevisiae deletion strains, locus YPR163C, strain tif3, active compounds read low 1.01 | S. cerevisiae deletion strains, locus YPR167C, strain met16, active compounds read low 1.01 | S. cerevisiae deletion strains, strain wtn01, active compounds read low 0.996 | S. cerevisiae strains, strain wild type, active compounds read low 1.01
